Assay results as given in PubChem BioAssay (EPA / NIEHS).
Some structures have more than one record in an assay (separate samples or runs), and their calls can disagree. The source made the active and inactive calls. Rule for the calls: active = hit-call score of the fitted dose curve at least 0.9, where 1 is the maximum; inactive = score below 0.9.

These molecules were tested on Monocyte Chemoattractant Protein-1 (MCP1), CCL2 (gene 6347) (assay: BSK_LPS_MCP1: BioMAP Diversity Plus: LPS Assay for Monocyte Chemoattractant Protein-1 (MCP1) Biomarker Activity (AID 2283081;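 for AC50: co-culture stimulated with LPS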)). Conditions: primary human HUVEC with PBMC; actives raise or lower the signal.
Description: BSK_LPS is a cell-based, multiplexed-readout assay that uses umbilical vein endothelium and peripheral blood mononuclear cells, a human vascular primary cell co-culture, with measurements taken at 24 hours after chemical dosing in a 96-well plate.BSK_LPS_MCP1 is an assay component measured in the BSK_LPS assay. It measures MCP-1 antibody related to regulation of gene expression using ELISA technology.Data from the assay component BSK_LPS_MCP1 was analyzed into 1 assay endpoint. This assay endpoint, BSK_LPS_MCP1, was analyzed with bidirectional fitting relative to DMSO as the negative control and baseline of activity. Using a type of binding reporter, gain or loss-of-signal activity can be used to understand changes in the signaling as they relate to the gene CCL2. Furthermore, this assay endpoint can be referred to as a primary readout, because this assay has produced multiple assay endpoints where this one serves a signaling function. To generalize the intended target to other relatable targets, this assay endpoint is annotated to the cytokine intended target family, where the subfamily is chemotactic factor.
The levels of cell surface (or secreted, indicated by the prefix "s") biomarker endpoints were measured by ELISA. Overt cytotoxicity to cells in confluent adherent cultures (all systems other than the BT system) was assessed by measuring total protein levels using sulforhodamine B (SRB) staining in parallel cultures at the time of biomarker measurements, indicated as SRB endpoints. For proliferation assays for adherent cell types, individual cell types are cultured at sub-confluence and relative cell numbers quantified by SRB staining at time points optimized for each system (48 h: 3C and CASM3C systems; 72 h: BT and HDF3CGF systems; 96 h: SAg system). SRB was performed by staining cells with 0.1% SRB after fixation with 10% TCA and reading wells at 560 nm.Viability and proliferation of PBMC (T cells) was quantified by Alamar Blue reduction for the SAg and BT systems. For PBMC viability (referred to as PBMC Cytotoxicity within the assay endpoint names), cells were plated (75,000/well in a 96-well plate) and then chemical samples added for 1 h before addition of activators, SEB and TSST-1 (20 ng/mL final concentration each). Cells were incubated for 90 h. Then, Alamar Blue (20 uL/well) (Invitrogen, Cat DAL1100) was added for 6 h, and the plates were read with a fluorescence microplate reader at 546/580 nm (excitation/emission). For PBMC proliferation, cells were plated and activated as above but incubated for only 16 h prior to addition of Alamar Blue. Plates were read after 6 h.

Row | SMILES | outcome | AC50
1 | CC(C)CCCCCCOC(=O)c1ccccc1C(=O)OCCCCCCC(C)C | inactive | 
2 | C[C@]12CCC(=O)C[C@@H]1CC[C@@H]1[C@@H]2CC[C@]2(C)[C@@H](O)CC[C@@H]12 |  | 26 µM (active)
3 | O=c1[nH]c(=O)[nH]c(=O)[nH]1 | inactive | 
4 | COc1cc(OC)nc(NC(=O)NS(=O)(=O)c2ncccc2C(=O)N(C)C)n1 | inactive | 
5 | COP(=S)(OC)Oc1ccc(S(=O)(=O)N(C)C)cc1 | inactive | 
6 | Oc1c(I)cc(I)cc1I | inactive | 
7 | Cn1sc(Cl)cc1=O |  | 35.2 µM (active)
8 | COP(=S)(OC)Oc1ccc(Sc2ccc(OP(=S)(OC)OC)cc2)cc1 |  | 12.5 µM (active)
9 | CCOP(=S)(OCC)SCCS(=O)(=O)CC | inactive | 
10 | CCCCCCCCc1ccc(O)cc1 |  | 37.4 µM (active)
11 | CC(=O)[O][Hg][c]1ccccc1 |  | 1.7 µM (active)
12 | CC(C)c1ccc(CO)cc1 | inactive | 
13 | Oc1ccc(-c2ccccc2)cc1 | inactive | 
14 | CCN1CCC2(CC1)COc1cc3c(cc12)N(C(=O)c1ccc(-c2ccc(-c4nnc(C)o4)cc2C)cc1)CC3 |  | 16.8 µM (active)
15 | ClC(Cl)=C(Cl)C(Cl)=C(Cl)Cl | inactive | 
16 | C=C(C)C(=O)[O][Sn]([CH2]CCC)([CH2]CCC)[CH2]CCC |  | 0.331 µM (active)
17 | CC(C)(OO)c1ccccc1 | inactive | 
18 | COc1cc(-c2ccc(N)c(OC)c2)ccc1N | inactive | 
19 | O=C(O)CCC(F)(C(F)(F)F)C(F)(F)F | inactive | 
20 | O=C(OC1CCCCC1)c1ccccc1C(=O)OC1CCCCC1 |  | 27.9 µM (active)

Row | SMILES | outcome | AC50
21 | ClC1=C(Cl)[C@]2(Cl)[C@H]3[C@H]([C@H]4C=C[C@H]3C4)[C@@]1(Cl)C2(Cl)Cl | inactive | 
22 | O=C(O)C(F)(F)C(F)(F)C(F)(F)C(F)(F)C(F)(F)C(F)(F)C(F)(F)C(F)(F)C(F)(F)C(F)(F)F | inactive | 30.2 µM (active)
23 | COC[C@H](C)N(C(=O)CCl)c1c(C)csc1C | inactive | 
24 | Oc1cccc2cccnc12 | inactive | 
25 | C[C@@H]1C[C@@H]([C@H](O)CC2CC(=O)NC(=O)C2)C(=O)[C@@H](C)C1 |  | 7.05 µM (active)
26 | Nc1ccc(-c2ccc(N)c(Cl)c2)cc1Cl | inactive | 
27 | BrCCBr | inactive | 
28 | COC(=O)c1sccc1S(=O)(=O)NC(=O)Nc1nc(C)nc(OC)n1 | inactive | 
29 | ClC1(Cl)C2(Cl)C3(Cl)C4(Cl)C(Cl)(Cl)C5(Cl)C3(Cl)C1(Cl)C5(Cl)C24Cl (stereo not given) | inactive | 
30 | O=S(=O)(c1ccc(Cl)cc1)c1ccc(Cl)cc1 | inactive | 
31 | O=C(O)C(Cl)(Cl)Cl | inactive | 
32 | CN(C)N=O | inactive | 
33 | CC(=O)OC(c1ccccc1)C(Cl)(Cl)Cl (stereo not given) | inactive | 
34 | OCc1ccco1 | inactive | 
35 | O=C(O)C(F)(F)C(F)(F)C(F)(F)C(F)(F)C(F)(F)C(F)(F)F | inactive | 
36 | O=[N+]([O-])c1ccc(O)c([N+](=O)[O-])c1 | inactive | 
37 | CCOC(=O)/C=C(C)/C=C/C[C@@H](C)CCCC(C)C |  | 30.7 µM (active)
38 | CCNc1nc(NC(C)(C)C)nc(SC)n1 | inactive | 
39 | COP(=S)(OC)Oc1cc(Cl)c(Cl)cc1Cl | inactive | 
